Where “and” joins values, the source holds several entries; their conditions need not be identical. Identical values can stand only once. Records with an inconclusive call do not appear. Calls of active or inactive are those of the source.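 The calls were made as follows, unless noted: active = normalized viability below 100% at a tested concentration; inactive = the rest.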
Legend:
[1] = growth inhibition of DIPG glioma cells, dose response, cell-based, SU-DIPG-XVII, MIPE5.0, CellTiter-Glo, qHTS (AID 1347060; cut-off not given, nearly all actives have AC50 up to about 26 µM;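 as to AC50: cells exposed to compound for 48 hours before viability readout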); conditions: SU-DIPG-XVII viability, CellTiter-Glo ATP luminescence
[2] = growth inhibition of DIPG glioma cells, dose response, cell-based, SU-DIPG-XIII, MIPE4.0, CellTiter-Glo, qHTS (AID 1347061; cut-off not given, nearly all actives have AC50 up to about 37 µM;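 also: cells exposed to compound for 48 hours before readout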); conditions: SU-DIPG-XIII viability, CellTiter-Glo ATP luminescence
[3] = growth inhibition of DIPG glioma cells, dose response, cell-based, JHH-DIPG-1, MIPE4.0, CellTiter-Glo, qHTS (AID 1347062; cut-off not given, nearly all actives have AC50 up to about 27 µM;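 as to AC50: cells exposed to compound for two days before readout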); conditions: JHH-DIPG-1 viability, CellTiter-Glo ATP luminescence
[4] = growth inhibition of DIPG glioma cells, dose response, cell-based, SU-DIPG-IV, MIPE4.0, CellTiter-Glo, qHTS (AID 1347063; cut-off not given, nearly all actives have AC50 up to about 30 µM;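 also: compound exposure lasted 48 hours before the viability readout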); conditions: SU-DIPG-IV viability, CellTiter-Glo ATP luminescence
[5] = growth inhibition of DIPG glioma cells, dose response, cell-based, SU-DIPG-XIII, MIPE5.0, CellTiter-Glo, qHTS (AID 1347064; cut-off not given, nearly all actives have AC50 up to about 23 µM;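 as to AC50: cells exposed to compound for 48 hours before the viability read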); conditions: SU-DIPG-XIII viability, CellTiter-Glo ATP luminescence
[6] = viability loss in pontine glioma line – cell-based, SU-DIPG-XXV, MIPE5.0, CellTiter-Glo, qHTS, dose response (AID 1347065; cut-off not given, nearly all actives have AC50 up to about 26 µM;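 also: cells exposed to compound for 48 hours before ATP readout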); conditions: CellTiter-Glo ATP luminescence
[7] = SU-DIPG-VI glioma cell viability, MIPE4.0 library, CellTiter-Glo luminescence, qHTS (AID 1347066; cut-off not given, nearly all actives have AC50 up to about 30 µM;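 also: cells exposed to compound for 48 hours before readout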); conditions: CellTiter-Glo ATP luminescence
[8] = SU-DIPG-XXV glioma cell viability, MIPE5.0 library, qHTS (AID 1347068; cut-off not given, nearly all actives have IC50 up to about 30 µM)
[9] = sensitizers of A549 cells to miR-34 induction, primary screen, imaging, A549 dox-inducible miR-34, nuclei and caspase counts (AID 1347080;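 active = compounds whose cell count with miR-34 switched on is under 0.7 times the count with it off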); conditions: A549 miR-34 inducible, Hoechst nuclei count, 48 h
[10] = survival rescue of mitochondrial mutant cells in low glucose, primary screen, MELAS cybrids, Rieske KO mouse fibroblasts, CellTiter-Glo (AID 1508586;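 active = mean z-score across replicates of 1.96 or higher in either the MELAS or the Rieske mutant cell line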;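 also: z relative to plate mean and SD of compound and empty wells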)
[11] = JHH-DIPG-1 glioma cell viability, MIPE5.0 library, CellTiter-Glo luminescence, qHTS (AID 1347067; cut-off not given, nearly all actives have AC50 up to about 26 µM;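 also: cells exposed to compound for 48 hours before readout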); conditions: JHH-DIPG-1 glioma viability, CellTiter-Glo ATP luminescence
[12] = modifiers of HSF1 nuclear foci, imaging, Selleck Cancer Library (AID 1347162; in the data active = plate-normalised HSF1 focus index below about 0.46); conditions: human cells, at 10 µM; SSMD: measured here: HSF1 foci SSMD mean; cell count: measured here: cell number; plate-normalised HSF1 focus index: stronger effect = lower value
[13] = ovarian cancer cell viability with rucaparib, profiling panel, oncology-focused library, rucaparib conditional (AID 1508598); conditions: patient-derived ovarian cancer cells, CellTiter-Glo viability, 144 h, stronger effect = lower value
[14] = stronger effect = lower value, cell number ratio, induced over uninduced
[15] = measured here: relative caspase fold change +Dox/-Dox
[16] = measured here: total cells with miR-34 induction, stronger effect = lower value
[17] = measured here: total cells without miR-34 induction
[18] = MELAS cybrid survival, CellTiter-Glo 48 h, stronger effect = higher value
[19] = Rieske KO mouse fibroblast survival, CellTiter-Glo 72 h

CC(=O)O[C@H]1C[C@@H]2CC[C@@H]3[C@H](CC[C@@]4(C)[C@H]3C[C@H]([N+]3(C)CCCCC3)[C@@H]4OC(C)=O)[C@@]2(C)C[C@@H]1[N+]1(C)CCCCC1
9560 and 9410 and 11300: cell count [9, 17]
-1.19 and -0.284: z-score [10, 19]
inactive: outcome [1] | outcome [2] | outcome [3] | outcome [4] | outcome [5] | outcome [6] | outcome [7] | outcome [8] | fold change [9, 14] 1.08 and 0.979 and 0.882 | z-score [10, 18] -0.0905 and -0.925
10300 and 9210 and 9980: cell count [9, 16]
0.886 and 0.709 and 0.967: fold change [9, 15]

CN(C)C[C@@H]1CCn2cc(c3ccccc32)C2=C(C(=O)NC2=O)c2cn(c3ccccc23)CCO1
3.92: SSMD [12]
active: AC50 [1] 26300 nM | AC50 [2] 16600 nM | AC50 [3] 29600 nM | AC50 [4] 16600 nM | AC50 [5] 9340 nM | AC50 [6] 18600 nM | AC50 [7] 13200 nM | AC50 [11] 7420 nM
6860: cell count [12]
inactive: plate-normalised HSF1 focus index [12] 1.24

CCNC(=O)c1cc2c(-c3cc(OCCN4CCCC4)c(Cl)cc3Cl)nc(N)nc2s1
active: AC50 [1] 1020 nM | AC50 [2] 6620 nM | AC50 [3] 935 nM | AC50 [4] 2350 nM | AC50 [5] 2290 nM | AC50 [6] 1620 nM | AC50 [11] 1820 nM

Cc1cc(N2CCOCC2)cc2[nH]c(-c3c(NC[C@@H](O)c4cccc(Cl)c4)cc[nH]c3=O)nc12
active: AC50 [1] 742 nM | AC50 [2] 1480 nM | AC50 [3] 13200 nM | AC50 [4] 7430 nM | AC50 [5] 209 nM | AC50 [6] 263 nM | AC50 [7] 52.6 nM | AC50 [11] 3720 nM | viability ([13]; at 0.000305 µM, OCI-P5x cells, without rucaparib) 99.5% | viability ([13]; at 0.00122 µM, OCI-P5x cells, without rucaparib) 97.6% | viability ([13]; at 0.00488 µM, OCI-P5x cells, without rucaparib) 98.9% | viability ([13]; at 0.0195 µM, OCI-P5x cells, without rucaparib) 96.1% | viability ([13]; at 0.0781 µM, OCI-P5x cells, without rucaparib) 83.6% | viability ([13]; at 0.313 µM, OCI-P5x cells, with rucaparib 20 µM, 100% = cells with rucaparib alone) 79.9% | viability ([13]; at 0.313 µM, OCI-P5x cells, without rucaparib) 66.6% | viability ([13]; at 1.25 µM, OCI-P5x cells, with rucaparib 20 µM, 100% = cells with rucaparib alone) 41.4% | viability ([13]; at 1.25 µM, OCI-P5x cells, without rucaparib) 53.5% | viability ([13]; at 5 µM, OCI-C5x cells, with rucaparib 10 µM, 100% = cells with rucaparib alone) 37.3% | viability ([13]; at 5 µM, OCI-C5x cells, without rucaparib) 80.4% | viability ([13]; at 5 µM, OCI-P5x cells, with rucaparib 20 µM, 100% = cells with rucaparib alone) 0.53% | viability ([13]; at 5 µM, OCI-P5x cells, without rucaparib) 12.5%
inactive: outcome [8] | viability ([13]; at 0.000305 µM, OCI-C5x cells, with rucaparib 10 µM, 100% = cells with rucaparib alone) 117% | viability ([13]; at 0.000305 µM, OCI-C5x cells, without rucaparib) 119% | viability ([13]; at 0.000305 µM, OCI-P5x cells, with rucaparib 20 µM, 100% = cells with rucaparib alone) 135% | viability ([13]; at 0.00122 µM, OCI-C5x cells, with rucaparib 10 µM, 100% = cells with rucaparib alone) 126% | viability ([13]; at 0.00122 µM, OCI-C5x cells, without rucaparib) 114% | viability ([13]; at 0.00122 µM, OCI-P5x cells, with rucaparib 20 µM, 100% = cells with rucaparib alone) 133% | viability ([13]; at 0.00488 µM, OCI-C5x cells, with rucaparib 10 µM, 100% = cells with rucaparib alone) 123% | viability ([13]; at 0.00488 µM, OCI-C5x cells, without rucaparib) 109% | viability ([13]; at 0.00488 µM, OCI-P5x cells, with rucaparib 20 µM, 100% = cells with rucaparib alone) 130% | viability ([13]; at 0.0195 µM, OCI-C5x cells, with rucaparib 10 µM, 100% = cells with rucaparib alone) 119% | viability ([13]; at 0.0195 µM, OCI-C5x cells, without rucaparib) 118% | viability ([13]; at 0.0195 µM, OCI-P5x cells, with rucaparib 20 µM, 100% = cells with rucaparib alone) 133% | viability ([13]; at 0.0781 µM, OCI-C5x cells, with rucaparib 10 µM, 100% = cells with rucaparib alone) 126% | viability ([13]; at 0.0781 µM, OCI-C5x cells, without rucaparib) 123% | viability ([13]; at 0.0781 µM, OCI-P5x cells, with rucaparib 20 µM, 100% = cells with rucaparib alone) 118% | viability ([13]; at 0.313 µM, OCI-C5x cells, with rucaparib 10 µM, 100% = cells with rucaparib alone) 123% | viability ([13]; at 0.313 µM, OCI-C5x cells, without rucaparib) 123% | viability ([13]; at 1.25 µM, OCI-C5x cells, with rucaparib 10 µM, 100% = cells with rucaparib alone) 133% | viability ([13]; at 1.25 µM, OCI-C5x cells, without rucaparib) 126%

CC(C)n1nc(-c2cc3cc(O)ccc3[nH]2)c2c(N)ncnc21
1.11: fold change [9, 15]
inactive: fold change [9, 14] 0.892
active: AC50 [1] 2630 nM | AC50 [2] 18700 nM | AC50 [3] 9350 nM | AC50 [4] 148 nM | AC50 [5] 1660 nM | AC50 [6] 742 nM | AC50 [7] 20900 nM | AC50 [11] 2630 nM | z-score [10, 18] 5.6
-2.66: z-score [10, 19]
1620: cell count [9, 16]
1820: cell count [9, 17]
